Experimental data: PubChem BioAssay

assay: binders of probe aHhip on microarray, primary screen, stem cell growth factor project, biochemical, small-molecule microarray, fluorescence 635/667 (AID 1087); conditions: higher = more signal;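 note: score merges spot fluorescence at 667nm with spot signal to noise ratio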

Row | SMILES | composite z-score
1 | CCOC(=O)C1=C[C@@H](C(C)C)N(S(=O)(=O)c2ccc(C)cc2)[C@H]1c1ccc(C(C)C)cc1 | -0.0754
2 | CCOC(=O)C[C@H]1[C@H](OC(=O)c2ccc(-c3ccccc3)cc2)[C@@H](NC(=O)c2ccc3ccccc3c2)c2cc(OCCCO)ccc2N1C(=O)Cc1ccc(OC)cc1 | -0.134
3 | CCOC(=O)C[C@H]1[C@H](OC(=O)c2ccccc2-c2ccccc2)[C@@H](NC(=O)c2ccc3ccccc3c2)c2cc(OCCCO)ccc2N1C(=O)c1ccc2ccccc2n1 | -0.0373
4 | COCCOC(=O)N1C(=O)[C@@]2(c3cc(C#CC4=CCCCC4)ccc31)[C@H](C(=O)NC[C@H](O)c1ccccc1)[C@H]1C(=O)O[C@H](c3ccccc3)[C@H](c3ccccc3)N1[C@@H]2c1ccc(O)cc1 | -0.0296
5 | C=C(COC)C(=O)CC[C@H](OC(C)=O)c1cccc(OCCO)c1 | -0.291
6 | N[C@@H](Cc1ccccc1)Cn1cc(-c2ccccc2)nn1 | -0.186
7 | O=C1O[C@@H](c2ccccc2)[C@@H](c2ccccc2)N2[C@@H](c3ccc(OCCO)cc3)[C@]3(C(=O)Nc4ccc(C#CC5=CCCCC5)cc43)[C@@H](C(=O)O)[C@H]12 | 0.0274
8 | COCCOC(=O)N1C(=O)[C@@]2(c3cc(C#CCC(C(=O)OC)C(=O)OC)ccc31)[C@H](C(=O)N1CCCCCCC1)[C@H]1C(=O)O[C@H](c3ccccc3)[C@H](c3ccccc3)N1[C@@H]2c1ccc(OCCO)cc1 | 2.72
9 | CCCCC=C[C@@H](NC(=O)c1ccco1)c1ccccc1 | 0.525
10 | C=CCC(OC(C)=O)[C@@H]1[C@@H](N(Cc2cccc3ccccc23)C(=O)c2cccc3ccccc23)c2cc(OCCCO)ccc2N1C(=O)c1ccc2ccccc2n1 (some centres not stated) | 0.0826
11 | COc1ccc([Si](C)(C)[C@H]2[C@H](CCn3cc(CCO)nn3)O[C@@]3(C(=O)N(Cc4ccc(N5CCOC5=O)cc4)c4ccccc43)[C@@H]2C)cc1 | -0.236
12 | CC(=O)Nc1cc(Br)ccc1C(=O)O | -0.221
13 | CN1CCC(CCCO)=CC1c1ccc(CN2CCCC2)cc1 (configuration not stated) | -0.0237
14 | COCCOC(=O)N1C(=O)[C@@]2(c3ccccc31)[C@H](C(=O)Nc1nc3ccccc3s1)[C@H]1C(=O)O[C@H](c3ccccc3)[C@H](c3ccccc3)N1[C@@H]2c1ccc(OCCO)cc1 | -0.117
15 | COC(=O)c1ccc(C(O)C2C=CC3C(=O)N(C)C(=O)C3N2NC(=O)OC(C)(C)C)o1 (configuration not stated) | -0.0024
16 | O=C1OCCC=C[C@H]2OC34C=CCN(Cc5ccccc5)C(=O)[C@H]3N(CCCCCCO)C(=O)[C@@H]4C12 (some centres not stated) | -0.621
17 | CC(C)N1C(=O)c2ccccc2[C@@H](C(=O)NCCCN(C)C)[C@@H]1c1ccc(CO)cc1 | 0.0066
